The values that follow come from PubChem BioAssay AID1053126 (Broad Institute, 2014).

The structures appear in SMILES notation. Potency and affinity values are given separately. Unmarked numbers belong to inactive results.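 How the source made its calls: active means cell killing with a fitted half-effect concentration at or below twice the top valid dose; inconclusive means flat curve with 30 to 70 percent drop, or poor fit; inactive means the rest.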

A short description of the test: HEK293T cell cytotoxicity, dose response, cytotoxicity control, ATP luminescence, cherry-pick, set 6 (AID 1053126).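 Further: 0% = neutral control wells and -100% = mitoxantrone 10 µM positive control.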 Particulars: HEK293T viability, CellTiter-Glo ATP luminescence, 72 h; series mostly up to 26 µM; activity change, negative = cytotoxicity: at the top concentration.
As to `O=C(Cn1ccc([N+](=O)[O-])n1)N1CCCCCC1`, the “activity change, negative = cytotoxicity” value was -8.62%.
Take `Cc1ccc2nc3c(cc(S(=O)(=O)c4ccccc4)c(=N)n3Cc3ccco3)c(=O)n2c1`: the “activity change, negative = cytotoxicity” value is -15.9%.
On to `O=C(Cc1csc(-c2ccccc2)n1)NCc1ccccc1F`, for which the “activity change, negative = cytotoxicity” value is 9.15%.
The result for `CCNc1nc2nc3ccc(C)cn3c(=O)c2cc1C(=O)NCC1CCCO1` (configuration not stated) reads -9.39%; that for `Nc1cccc2c1C(=O)N(c1ccccc1)C2=O`, -15.3%.
In the case of `Nc1ccc2nc(-c3ccccc3)cnc2c1`, the “activity change, negative = cytotoxicity” value is -5.63%.
Regarding `C[C@H](NC(=O)c1nc[nH]c1C(=O)N[C@@H](Cc1ccccc1)C(=O)OC(C)(C)C)C(=O)OCc1ccccc1`, the “activity change, negative = cytotoxicity” value was 12%.
The same measure for `N#Cc1ccc(OCC(=O)OCC(=O)N2CCc3ccccc32)cc1`: -5.79%; for `CNNC(=S)NC1CC2CC1C1C=CCC21` (configuration not stated): 19.1%; for `Cc1cc(-c2nc3cccnc3s2)ccc1NS(=O)(=O)c1cccs1`: 2.17%.
The result for `COc1ccc(S(=O)(=O)N2CCCC2CNC(=O)C(=O)NC2CCCC2)cc1` (configuration not stated) reads -3.54%; that for `O=C1c2ccccc2S(=O)(=O)c2cc(N3CCC(C(=O)N4CCCCC4)CC3)ccc21`, -19.3%; that for `CC(C)c1ccc(/C=C2\Oc3c(ccc(O)c3CN3CCN(C)CC3)C2=O)cc1`, -6.47%.
For `CC1CCCCN1Cc1c(O)ccc2c(=O)c(-c3nc4ccccc4s3)coc12` (configuration not stated), the “activity change, negative = cytotoxicity” value is -6.86%.
Regarding `CCN(CC)CCNC(=O)c1sc2nc(-c3ccccc3)cn2c1C`, the “activity change, negative = cytotoxicity” value is 10.8%.
The result for `CCOC(=O)c1cc2c(=O)n3ccccc3nc2n(Cc2ccc(Cl)cc2)c1=N` reads 7.6%.
For `CCOc1ccc(-n2c(SCC(=O)Nc3nccs3)nnc2-c2ccoc2C)cc1`, the “activity change, negative = cytotoxicity” value is 0.85%.
The same measure for `C/C(=N\NC(=O)CC#N)c1cc2ccc(O)cc2oc1=O`: 12.9%.
Regarding `Cc1cccn2c(=O)c(/C=C(\C#N)C(N)=O)c(Oc3ccccc3)nc12`, the “activity change, negative = cytotoxicity” value was -7.72%.
As for `COc1ccccc1C1C2=C(CC(C)(C)CC2=O)N(CC(=O)O)C2=C1C(=O)CC(C)(C)C2`, the “activity change, negative = cytotoxicity” value was 24.7%.
With `O=C(c1ccc(F)cc1)C1CCN(C(=O)Nc2ccccc2Cl)CC1`, the “activity change, negative = cytotoxicity” value was -6.61%.
With `O=C(O)c1ccc(N/N=C/c2ccc(-c3ccccc3Cl)o2)cc1`, the “activity change, negative = cytotoxicity” value is -11.7%.
The result for `CCCn1c(=N)c(S(=O)(=O)c2ccccc2)cc2c(=O)n3ccccc3nc21` reads -5.16%; that for `O=C(COC(=O)c1cc(S(=O)(=O)N2CCCCC2)ccc1N1CCOCC1)c1ccccc1Cl`, -13.4%; that for `COc1ccc(CCNC(=O)c2cc(S(=O)(=O)N3CCCCC3)c[nH]2)cc1OC`, 15.3%.
With `CC(C)CCn1c(CN2CC(C)OC(C)C2)nc2c1c(=O)n(C)c(=O)n2C` (configuration not stated), the “activity change, negative = cytotoxicity” value is 2.88%.
The result for `Cc1ccc2nc3c(cc(C(=O)NCc4ccccc4)c(=N)n3CCCn3ccnc3)c(=O)n2c1` reads -6.07%; that for `CCOc1ccc(C2C(C#N)=C(N)Oc3cc(O)ccc32)cc1OCC` (configuration not stated), 5.38%; that for `N=c1oc2cc(O)ccc2cc1C(=O)Nc1nc2ccccc2s1`, -12.6%.
With `CCCCN(CCCC)CC(O)Cn1c2ccccc2c(=O)c2ccccc21` (configuration not stated), the “activity change, negative = cytotoxicity” value was 0.815%.
For `Cc1ccc(C(=O)OCC(=O)Nc2c(C)nn(-c3ccccc3)c2C)c(O)c1`, the “activity change, negative = cytotoxicity” value is 25.2%.
The same measure for `COC(=O)C1=CN(Cc2ccc(OC)c(OC)c2)C=C(C(=O)OC)C1c1cccc(F)c1`: -13.2%; for `CCOC(=O)c1cc2c(=O)n3ccccc3nc2n(C(C)C)c1=NC(=O)c1ccco1`: -13.2%.
Take `COc1cc(C(=O)NCCCNc2nc3c(C)cc(C)cc3cc2C#N)cc(OC)c1OC`: the “activity change, negative = cytotoxicity” value was 7.6%.
As to `Cc1nc2ccc(S(=O)(=O)Nc3ccc(-c4nc5cccnc5s4)cc3)cc2s1`, the “activity change, negative = cytotoxicity” value was 31.4%.
For the molecule `CCN(c1ccccc1)S(=O)(=O)c1ccc(OC)c(NC(=O)CN(C)C)c1`, the “activity change, negative = cytotoxicity” value is -19%.
The same measure for `O=C(O)C1=CC[C@@H](c2ccc(Cl)cc2)N(S(=O)(=O)c2ccc(Cl)cc2)[C@H]1c1ccc(F)cc1`: -13.8%.
